Screening data (PubChem BioAssay)
Shown are actives, neighbours in structure and some others; about 4.9% of the full set was active somewhere.
HSF-1 act: HSF-1 activators, primary screen, NIH3T3-HGL cells, MG132 stress, luminescence, single point; activation, % at 9 µM; AID 504408, 2011; NIH3T3-HGL HSF-1 luciferase reporter, 8 h; 100% = twice DMSO control signal; 300,000 compounds, 1.7% hits;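 active = mean replicate activation of at least 50% with a set share of replicates each reaching 50%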;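 also: 0% = median of the neutral control wells and 100% = twice that signal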
Platelet DG rel: inhibitors of platelet dense granule secretion, primary screen, cell-based, MLPCN, human platelets | human platelet-rich plasma, SFLLRN dense granule ATP release, luminescence | inhibition, %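 (compounds screened at 7.5 µM in platelet-rich plasma)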 | 300,000 compounds, 0.22% hits;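 active = mean replicate score, as percent of positive control, at or above 50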
HSP90 inh: HSP90 inhibitors, primary screen, cell lysate, luminescence. Heat shock protein HSP 90 (rabbit reticulocyte lysate; luciferase refolding). Rabbit reticulocyte lysate, luciferase refolding luminescence, 3 h. inhibition, % at 5.6 µM. 290,000 compounds, 0.91% hits;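 active = inhibition above the screen-wide mean plus 3 SD, computed separately per campaign, cut at about 16% in these data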;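 also: 0% = DMSO wells and 100% = 60 µM geldanamycin wells; inhibitors lower the luminescence because luciferase stays unfolded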
MPTP block: mitochondrial permeability transition pore inhibitors, primary screen, biochemical, isolated mouse mitochondria, absorbance; Ca2+ swelling absorbance, 30 min; inhibition, % at 10 µM; 360,000 compounds, 1.4% hits;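 active = inhibition of 50% or more, scaled per plate between neutral and stimulator controls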;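 also: 0% = DMSO wells given calcium and 100% = 1 mM EGTA wells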
dFosB act: activators of delta FosB homodimer, primary screen, biochemical, fluorescence polarization, TAMRA-CDK5 oligo, single point; Protein FosB (Mus musculus), P13346; purified delta FosB; percent of positive-control signal above neutral wells; activation, % at 25 µM; 340,000 compounds, 0.99% hits; AID 493131, 2011;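 active = mean activation above about 17%, with every replicate also reaching it, limit read from the data, passing the limit was not always enough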
Target sequence (P13346 whole entry, looked up): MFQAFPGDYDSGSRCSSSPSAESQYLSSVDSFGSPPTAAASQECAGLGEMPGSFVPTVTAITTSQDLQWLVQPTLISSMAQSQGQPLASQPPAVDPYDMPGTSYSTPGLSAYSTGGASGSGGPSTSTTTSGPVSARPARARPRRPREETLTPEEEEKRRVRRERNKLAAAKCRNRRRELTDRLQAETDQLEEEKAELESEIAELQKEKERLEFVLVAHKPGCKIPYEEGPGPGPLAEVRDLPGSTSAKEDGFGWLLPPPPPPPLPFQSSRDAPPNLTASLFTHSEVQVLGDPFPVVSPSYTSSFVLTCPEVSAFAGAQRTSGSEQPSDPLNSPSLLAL
HSF1 inhib: HSF1 inhibitors in luciferase reporter cells, primary screen, cell-based, NIH3T3, luminescence. NIH3T3-HGL HSE-luciferase, MG132-induced, luminescence 8 h; stronger effect = lower value. activity change, negative = inhibition, % at 7.5 µM (by protocol). 300,000 compounds, 0.77% hits. AID 2098, 2009;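 active = more than half of replicate wells show activity change below -50%, luminescence cut by over half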;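 also: luciferase reports HSF-1 transcriptional activity via heat shock element; 0% = median of DMSO wells and -100% = zero luminescence signal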
Rh123 counter: fluorescence retest of MPTP screen hits in isolated mitochondria, single concentration; shares compounds with MPTP block; membrane potential, Rhodamine 123 fluorescence; inhibition, % at 10 µM; 5,000 compounds, 78% hits; in the data active = inhibition above about 22%;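 also: 0% = DMSO vehicle and 100% = positive control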
MPTP swell DR: mitochondrial permeability transition pore inhibitors, dose response, biochemical, absorbance, uHTS hits; shares compounds with MPTP block; isolated mitochondria swelling; IC50, µM; 780 compounds, 58% hits; AID 651561, 2012; in the data active = IC50 below about 20 µM
MPTP counter DR: fluorescent counter-screen in isolated mitochondria, dose response, counter-screen for MPTP inhibitor project, biochemical, fluorescence, uHTS hits | IC50, µM | AID 651564, 2012 | 780 compounds, 49% hits | shares compounds with MPTP block | isolated mitochondria counterscreen, fluorescence read-out; in the data active = IC50 below about 80 µM
* = called active by the depositor.

What do the screens show for `COc1ccc(NS(=O)(=O)c2ccc3nc(COc4ccc(Cl)c(C)c4)[nH]c3c2)cc1`?
HSF-1 act: -15.6; Platelet DG rel: 12.7; HSP90 inh: 7.9; MPTP block: 66.7*; dFosB act: -3.4; HSF1 inhib: 4.5; Rh123 counter: 65.5*

What do the screens show for `COc1cccc(COc2cc3ccccc3nc2C)c1`?
HSF-1 act: 7.4; Platelet DG rel: 4.2; HSP90 inh: -2.6; MPTP block: 96.9*; dFosB act: -14.7; HSF1 inhib: 9.0; Rh123 counter: 94.2*

What do the screens show for `CC1=C(CC(=O)c2ccc(Cl)cc2)C(=O)c2ccccc2C1=O`?
HSF-1 act: -44.8; Platelet DG rel: 1.6; HSP90 inh: 15.7; MPTP block: 8.3; dFosB act: 3.2; HSF1 inhib: -33.0

How did Cc1c(Cl)cccc1NC(=S)N1CCC(N(C)CC2CCCO2)CC1 (stereo unspecified) do in these assays?
Platelet DG rel: 5.7; HSP90 inh: -2.8; MPTP block: 1.3; dFosB act: -14.5

Results for Cc1ccc(S(=O)(=O)N2CCCCC2)cc1NC(=O)Nc1ccc(Cl)cc1Cl ?
HSF-1 act: 2.8; Platelet DG rel: -0.6; HSP90 inh: 0.6; MPTP block: 85.2*; dFosB act: 0.2; HSF1 inhib: 3.2; Rh123 counter: 28.5*

Results for CSCCC(c1nnnn1C1CCCC1)N1CCN(C/C=C/c2ccccc2)CC1 (stereo unspecified) ?
MPTP block: 0.9

Results for CCN(CC)c1ccc2nc3ccc(N)cc3[n+](-c3ccccc3)c2c1 ?
MPTP block: 53.8*; dFosB act: -244.2; Rh123 counter: 24.4*

What do the screens show for `CC(NC(=S)Nc1ccc(OC(F)F)c(Cl)c1)C(C)(C)C` (stereo unspecified)?
HSF-1 act: 14.3; Platelet DG rel: -3.5; HSP90 inh: -0.2; MPTP block: 92.9*; dFosB act: -7.8; HSF1 inhib: 0.4; Rh123 counter: 95.3*

How did c1ccc(-c2nc3ccccc3[nH]2)nc1 do in these assays?
HSF-1 act: 15.0; Platelet DG rel: 14.2; HSP90 inh: 5.1; MPTP block: -0.1; dFosB act: -4.6; HSF1 inhib: 13.0

Results for Oc1ccccc1N=Nc1nc(-c2ccccc2)c(-c2ccccc2)[nH]1 ?
HSF-1 act: 71.4*; Platelet DG rel: 5.4; HSP90 inh: -0.5; MPTP block: 75.6*; dFosB act: -11.5; HSF1 inhib: 54.3; Rh123 counter: 53.7*

Results for CC1(C)CC(NC(=O)c2cccc(S(=O)(=O)N(Cc3ccccc3)c3ccccc3)c2)CC(C)(C)N1 ?
HSF-1 act: -4.9; Platelet DG rel: 1.9; MPTP block: 82.6*; dFosB act: 6.6; HSF1 inhib: -2.4; Rh123 counter: -17.0; MPTP swell DR: 9.49*; MPTP counter DR: >80

How did COc1ccc(NC(=O)NCCCN2CCc3ccccc3C2)cc1 do in these assays?
HSF-1 act: 0.2; Platelet DG rel: 7.9; HSP90 inh: -0.7; MPTP block: -0.5; dFosB act: -5.4; HSF1 inhib: 12.0
